# Measured values published in PMC12136788.
# Over roughly 24,000 sequences, “enrichment r” has its median near 0.99; the highest 2% begin near 3.7. The full list was thinned out, with the highest values kept by preference.
# T1: UNK ZnF1-3 (human, UniProt Q9C0B0 31-174)
# T1 sequence: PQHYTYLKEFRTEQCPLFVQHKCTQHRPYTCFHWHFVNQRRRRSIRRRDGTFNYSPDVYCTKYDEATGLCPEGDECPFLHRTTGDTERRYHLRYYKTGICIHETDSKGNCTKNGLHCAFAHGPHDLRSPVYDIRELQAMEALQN
# B1: 35472726_35489589_359_3pUTR_ENSMUSG00000029840_ENSMUST00000031866|mouse|control|control (ssRNA)
# RNA: GGGAGUUCUACAGUCCGACGAUCCUGUCCACAAUCUGCAGCAUAAUGAAGAGGCUUCCUUCCACCCUCUAGUGUCCGGUUGACAUCUUCUCCCUUAGCCACAUAGUCCUUCACCUCAUCCAAGUCUCCGUUUUUCAGGGCCCACAACAGAGGAUUGAGCAUCA
# B2: chr17:47010600:47010601:-_ENSG00000159210_ENST00000290330|hu_hu|FALSE|FALSE (ssRNA)
# RNA: GGGAGUUCUACAGUCCGACGAUCACUGACAGUCACGUAGCCAUUCUCUGCCAGCUGCAGCACCACGGUGUGAUCCAUAUUGAGCUCAGCUGGAACAGACUGAAUGAGGUAAGUGCCGCCCACAGGGAUGAUGCCGAAGCCAGUCAACAGAGGAUUGAGCAUCA
# B3: chr2:217001844:217001845:+_ENSG00000079246_ENST00000392132|hu_hu|FALSE|FALSE (ssRNA)
# RNA: GGGAGUUCUACAGUCCGACGAUCGCCGACUUGAGGAUUAGCUCUUUUGUCAUAAGCAUAUCGAACUAUGGCCACCAUGUCUAAGUCAUCCAAAGCAUGAAUCAGGGAGGAAAGUGCAACUGCAGCUGCCUCAUCAUCUCUUGCCAACAGAGGAUUGAGCAUCA
# B4: chr21:40768814:40768815:+_ENSG00000182093_ENST00000333781|hu_mus|motif|central (ssRNA)
# RNA: GGGAGUUCUACAGUCCGACGAUCCUGGCCUUCCCCUCAGCUGAAAGGGUGGAGAACGAUAGCCACAACUUUGUUACAGACGGAAAUCCAACAGGUGAUUCCAAUUCCACCUGCUACUCGAGUAGGAAAGGCUACCAGGCGGUCCAACAGAGGAUUGAGCAUCA
# B5: 96412582_96412966_892_CDS_ENSG00000111144_ENST00000228740|human|control|control (ssRNA)
# RNA: GGGAGUUCUACAGUCCGACGAUCGCCACCAUAAGGGAAGGAUGGUGGCAGGACCAAUAGGUCAUACUGUCCCCAUACAUACGGUCCUCCCAGAUCUUCUGCUAUUUUAAGCAUAGAUUCAGUCUCAGAAAACUCAUAAGCAGACAACAGAGGAUUGAGCAUCA
# B6: 32585910_32588873_1288_CDS_ENSMUSG00000024381_ENSMUST00000025239|mouse|control|control (ssRNA)
# RNA: GGGAGUUCUACAGUCCGACGAUCUGAGAAAGGCCCAGGGGCCUCAAACUGGGAGGGGGUGGUCACGCUGAUCUCAGGGACAAAUGCGUCAUCAAAAAGGCUGAGAAUCUGCUCCUGCUUCAUCUCCUUGGAUGGGGUGUGUUUCAACAGAGGAUUGAGCAUCA
# Molecular target: T1, UNK ZnF1-3
# Test: nsRBNS (natural sequence RNA bind-n-seq); RBNS binding buffer (assumed for nsRBNS): 25 mM Tris pH 7.5, 150 mM KCl, 3 mM MgCl2, 0.01% Triton X-100, 500 ug/ml BSA, 20 U/ml SUPERase-In, 4 C; UNK is unkempt and MSI1 is Musashi-1; names of the RNAs are library labels; protein concentration not given here; high values mean tight binding
row,Binder,binding signal
1,B1,0.866 enrichment R
2,B2,0.843 enrichment R
3,B3,1.53 enrichment R
4,B4,1.05 enrichment R
5,B5,0.524 enrichment R
6,B6,1.65 enrichment R
